High-throughput results from PubChem.
Rows were chosen to be rich in hits. Some 1.4% of all compounds tested hit in one or more screens of this group.
PINK1 modulator – A Quantitative High throughput Screen to Identify Chemical Modulators of PINK1 Expression. PINK1 immunofluorescence, high-content cytometry, 24 h. Potency, µM (doses to about 76.6 µM), usual class: activators. hit rate 0.2% among 410,000. AID 624263, 2012; active = well fitted activation curve with a large enough effect; inconclusive = small, poorly fitted or top-dose-only effect; cell line not stated here; also: nearly all actives have a fitted effect of over 65% in size
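Measures PINK1 amount and localization on or inside mitochondria by immunofluorescence. Stable cells get compounds at 5 concentrations for 24 hours before fixation and staining; CCCP controls included.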
S-ASM inh – Inhibitors of Secretory Acid Sphingomyelinase (S-ASM): qHTS. Sphingomyelin phosphodiesterase (Homo sapiens), P17405. placental ASM, HMU-PC fluorogenic substrate, 60 min. Potency, µM (highest dose often 57.5 µM), actives largely listed as inhibitors. hit rate 0.006% among 340,000
Target sequence (P17405 47-631 limits assumed): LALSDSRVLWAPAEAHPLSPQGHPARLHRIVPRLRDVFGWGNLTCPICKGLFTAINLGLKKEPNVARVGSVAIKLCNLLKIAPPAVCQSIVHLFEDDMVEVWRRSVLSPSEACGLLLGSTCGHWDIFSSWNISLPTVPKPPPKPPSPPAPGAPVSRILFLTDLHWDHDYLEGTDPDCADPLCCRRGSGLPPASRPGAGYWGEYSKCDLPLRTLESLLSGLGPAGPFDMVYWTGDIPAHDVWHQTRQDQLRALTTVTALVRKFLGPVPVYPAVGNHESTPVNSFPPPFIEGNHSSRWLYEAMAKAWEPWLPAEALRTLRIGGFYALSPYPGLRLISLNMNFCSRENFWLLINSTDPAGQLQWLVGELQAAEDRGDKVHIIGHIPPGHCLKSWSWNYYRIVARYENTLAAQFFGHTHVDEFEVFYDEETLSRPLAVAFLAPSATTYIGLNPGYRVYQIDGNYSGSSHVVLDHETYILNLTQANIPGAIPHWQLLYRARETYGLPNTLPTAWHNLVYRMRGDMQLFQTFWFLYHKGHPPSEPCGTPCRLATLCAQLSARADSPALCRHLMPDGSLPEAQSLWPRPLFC
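HMU-PC0 cleavage (9 uM final) by human placental ASM, 60 min at 37 °C following 10 min compound exposure at RT; stopped at pH 10, fluorescence Ex 386/Em 447 nm.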
p53 reactivator – qHTS assay for re-activators of p53 using a Luc reporter; H1299 p53-A138V BP100-luciferase reporter, luminescence, 24 h; hit rate 0.063% among 320,000; Potency, µM (titrated, usually from 92.2 µM), hits mostly activators; AID 504706, 2011; also: nearly all actives have a fitted effect of over 45% in size
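H1299 (p53-null), stable ts p53-A138V + BP100-Luc; 1000 cells/well, Opti-MEM/10% FBS; cpd 4 pt, 1:5; 24 h, 37 deg C, 5% CO2; detection reagent 10 min RT; luminescence.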
CCT modulator – High-Throughput Screening for Modulators of Cytosolic Chaperonin Activity. hit rate 0.3% among 360,000. activity change, % (concentration not given with the values), hits read low. purified chaperonin ATPase assay, HTRF ADP detection, 30 min; in the data active = activity change below about -30%
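We incubate TRiC, 40 or 20 nM final, with library compounds at 76 uM and 10 uM ATP for 30 min at 37 °C. ADP formed is detected with Transcreener HTRF reagents after 30 min at room temperature.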
ALOX12 inh – Primary qHTS assay for inhibitors of human arachidonate 12S-lipoxygenase (ALOX12): Round 2. Polyunsaturated fatty acid lipoxygenase ALOX12 (Homo sapiens), P18054. purified 12hLO, xylenol orange hydroperoxide absorbance. Potency, µM (titrated, usually from 108 µM), most hits filed as inhibitors. hit rate 1.1% among 580,000
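Purified human 12hLO (150 nM final) in 25 mM Hepes, 0.01% Triton X-100, pH 7.0 was preincubated 15 min at room temperature with compound. Then 40 uM arachidonic acid was added, 30 min. Hydroperoxide was read by Fe-XO absorbance ratio 573/405 nm.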
Mm-Cpn inhibitor – Inhibitors of TCP-1 ring complex (TRiC) of Methanococcus maripaludis (MmCpn): qHTS; Potency, µM (series often up to 76.9 µM), most hits filed as inhibitors; AID 504842, 2011; purified Mm-Cpn ATPase, ADP Transcreener TR-FRET; hit rate 0.031% among 330,000; also: nearly all actives have a fitted effect of over 80% in size
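Purified archaeal chaperonin (25 nM final) was preincubated with compound for 10 min at 37°C, then ATP (10 uM final) was added for 30 min at 37°C in Tris pH 7.4/KCl/MgCl2/DTT buffer. ADP was quantified by HTRF Transcreener TR-FRET.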
Numbers stand for hits; 0 = inactive; ? = inconclusive; - = no result given; ! = not confirmed by another sample; [ ] = dose if it differs, or a comment. Unless noted, calls follow the shape of the dose curve; as a rule, active = well fitted curve in the direction sought with a large enough effect; inconclusive = small, poorly fitted or top-dose-only effect, or another doubt; inactive = no such curve, though single readings can be large; an effect the other way counts as inactive or inconclusive.

SMILES | PINK1 modulator | S-ASM inh | p53 reactivator | CCT modulator | ALOX12 inh | Mm-Cpn inhibitor
CC(=NNC(=S)N1CCC1)c1ccccn1 | 0 | 0 | - | 0 | 50µM | -
Oc1ccc(Br)cc1/C=N/n1c(-c2ccccc2)n[nH]c1=S | 0 | 0 | - | 0 | ? | 0
COc1ccc(S(=O)(=O)Nc2ccccc2CCc2nc3ccccc3n2C)cc1OC | - | - | - | - | 0 | -
CSc1ccccc1NC(=O)CN(C)Cc1c(O)ccc2ccccc12 | 0 | 0 | 0 | 0 | 5.01µM | 0
O=C(O)CNC(=O)CC(F)(F)F | - | - | - | - | 0 | -
COc1cc(NC(=O)N2c3ccccc3Sc3ccccc32)c(C(=O)O)cc1OC | 0 | 0 | 0 | 0 | 20µM | 0
O=C1CCSc2ccc(C(=O)NO)cc2N1 | - | - | - | - | 40µM | -
Cc1cc(NC2=CC(=O)C(=O)c3ccccc32)no1 | 0 | 0 | - | 0 | 40µM | -
Cc1ccc(-c2csc(-c3nc(-c4ccc(C)cc4)c(C)s3)n2)cc1 | - | - | - | - | 0 | -
CC(C)CCN1CC(Oc2cccc(C(=O)N3CCOCC3)c2)C1 | - | - | - | - | 0 | -
O=c1oc(/C=C/c2ccc([N+](=O)[O-])s2)nc2ccccc12 | 40µM | 0 | - | 0 | - | 0
CC(=O)Nc1ccc(Nc2nc(-c3sc(C)nc3C)cs2)cc1 | 0 | 0 | 0 | 0 | 16µM! | 0
COc1ccc(Nc2cc3c(cn2)CN(CCc2ccccc2)CCN3)cc1 | - | - | - | - | 0 | -
N#C/C(=C(/O)CCl)c1nc2c(s1)CCc1ccccc1-2 | 0 | 0 | 0 | 0 | 16µM | 0
Cc1ccc(C(=O)Nc2ccc(N3CCCCC3)cc2)cc1 | 0 | 0 | 0 | - | 0 | 0
CCCc1csc(N)c1C(=O)OCC | - | - | - | - | 7.9µM | -
CCCC[C@@H]1CNC(=S)N1CC1CCCCC1 | 0 | 0 | 0 | 0 | 50µM | 0
CCNC(=S)Nc1ccc(Cl)cc1 | 0 | 0 | 0 | 0 | 0 | 0
COc1cccc(C(=O)N2CCN(C(=O)c3cccc(F)c3)CC2)c1 | 0 | 0 | 0 | 0 | 0 | 0
COc1ccc(Br)cc1CN1CCN(C(=O)c2ccco2)CC1 | 0 | 0 | 0 | 0 | 0.5µM | 0
O=C1OC(CN2CCOCC2)CN1N=Cc1ccc([N+](=O)[O-])o1 (configuration not stated) | 0 | 0 | 0 | 0 | ? | 0
O=C(CCS(=O)(=O)c1ccc2c(c1)CCN2C(=O)C1CC1)NC1CCCCCC1 | - | - | - | - | 0 | -
CCOc1ccc(C(N)=S)cc1 | - | - | - | - | 14µM | -
COc1ccccc1N=C1NN=C(c2ccc3c(c2)CC(C)N3S(C)(=O)=O)CS1 (configuration not stated) | - | - | - | - | 0 | -
N#CC1=C2SCN(Cc3ccccc3)CN2C(=O)CC1c1ccccc1F (configuration not stated) | 0 | 0 | 0 | 0 | - | 0
SMILES | PINK1 modulator | S-ASM inh | p53 reactivator | CCT modulator | ALOX12 inh | Mm-Cpn inhibitor
COC(=O)CN1C(=S)N(c2ccc(Cl)cc2)C(=O)C1CC(=O)Nc1ccc(Cl)cc1 (configuration not stated) | 0 | ? | 0 | 0 | 35µM | 0
Cc1cccc(C(=O)NC(=S)Nc2ccc(S(=O)(=O)N3CCCCC3)cc2)c1 | 0 | 0 | 0 | 0 | 11µM | 0
COc1cccc(SCC(=O)c2ccc3c(c2)CCC(=O)N3)c1 | - | - | - | - | 35µM | -
Cc1noc(C)c1COc1ccc(CC(=O)Nc2ncc(Cc3ccccc3)s2)cc1 | - | - | - | - | 0 | -
CCOc1ccccc1NC(=O)CNC(=O)Cc1ccccc1 | 0 | 0 | 0 | -43 | 0 | 0
S=C1NC2=C(CCc3ccccc32)C(c2ccccc2Cl)N1 (configuration not stated) | - | - | - | - | 8.9µM | -
O=C(NC1CCCc2c1[nH]c1ccccc21)c1cccs1 (configuration not stated) | - | - | - | - | 45µM | -
COc1ccc(CN2CCCC(C(=O)N3CCc4ccccc4C3)C2)cc1OC (configuration not stated) | 0 | 0 | 0 | 0 | 0.71µM! | 0
Cc1ccc(C2CC(=O)N3CN(Cc4ccco4)CSC3=C2C#N)cc1 (configuration not stated) | 0 | 0 | 0 | 0 | 6.3µM | 0
COCCn1c(SCc2nc(-c3ccc(C)cc3)no2)nc2ccsc2c1=O | - | - | - | - | 0 | -
Cc1cc(C(F)F)nn1Cc1nc2c3c4c(sc3ncn2n1)CC(C)CC4 (configuration not stated) | - | - | - | - | 0 | -
CCn1cc(CN2CCN(C(=O)c3ccco3)CC2)ccc1=O | - | - | - | - | 0 | -
Cc1ccc(-c2cc(-c3ccc(C)c(C)c3)[nH]n2)cc1C | - | - | - | - | 0 | -
O=C(O)c1ccc(NC(=S)NC(=O)c2cccc(COc3ccccc3)c2)cc1 | 0 | 0 | 0 | 0 | 7.9µM | 0
N#Cc1ccsc1NC(=O)c1ccc(Cl)c([N+](=O)[O-])c1 | 32µM | 0 | 0 | 0 | 0 | 0
CCc1ccc(-c2cc(C(F)(F)F)on2)cc1S(=O)(=O)Nc1cc(OC)ccc1OC | - | - | - | - | 0 | -
COCCC1(N(C)C)CCN(C(=O)CC2CCCCC2)CC1 | - | - | - | - | 0 | -
Cc1ccc(C)n1C1C(=O)N(C)c2ccc(Cl)cc21 (configuration not stated) | - | - | - | - | 45µM | -
O=C(CC1CCCC1)OCC(=O)c1ccc(Cl)cc1 | - | - | - | - | 0 | -
CC(C)N(C(=S)Nc1cccc(C(F)(F)F)c1)C(C)c1ccccn1 (configuration not stated) | 32µM | 0 | 0 | 0 | 0 | 0
CC1C/C(=N/NC(=S)Nc2ccc(SC(F)F)cc2)CC(C)(C)C1 (configuration not stated) | - | - | - | - | 28µM | -
O=C(O)CCCC(=O)Nc1ccc(OCc2nc3ccccc3s2)cc1 | 0 | 0 | 0 | 0 | ? | 0
O=C(O)c1ccccc1Nc1cc(Cl)ccc1C(=O)O | - | - | - | - | 0[12.5 µM] | -
COc1ccccc1N1CCN(C(=O)C[C@@H]2CCNC[C@@H]2Cc2cc(-c3ccc(F)cc3)on2)CC1 | - | - | - | - | 0 | -
Cc1ccc(C)c(NC(=O)c2cccc[n+]2[O-])c1 | - | - | - | - | 0 | -
O=c1cnc(-c2ccc(Cl)cc2)cn1O | 0 | 0 | 0 | 0 | 50µM | 0
